Calls of active or inactive are those of the source. How the source made its calls: active means hit-call score of the fitted dose curve at least 0.9, where 1 is the maximum; inactive means score below 0.9.
assay: ATG_PXRE_CIS: Attagene CIS-FACTORIAL HepG2 Assay for human Pregnane X Receptor Element (PXRE) (AID 2282957); conditions: HepG2 Attagene CIS-FACTORIAL PXRE reporter, mRNA; actives raise or lower the signal
Method: ATG_CIS is a cell-based, multiplexed-readout assay that uses HepG2, a human liver cell line, with measurements taken at 24 hours after chemical dosing in a 24-well plate.ATG_PXRE_CIS is one of 52 assay component(s) measured or calculated from the ATG_CIS assay. It is designed to make measurements of mRNA induction, a form of inducible reporter, as detected with fluorescence intensity signals by Reverse transcription polymerase chain reaction (RT-PCR) and Capillary electrophoresis technology.Data from the assay component ATG_PXRE_CIS was analyzed into 1 assay endpoint. This assay endpoint, ATG_PXRE_CIS, was analyzed with bidirectional fitting relative to DMSO as the negative control and baseline of activity. Using a type of inducible reporter, measures of mRNA for gain or loss-of-signal activity can be used to understand the reporter gene at the transcription factor-level as they relate to the gene NR1I2. Furthermore, this assay endpoint can be referred to as a primary readout, because this assay has produced multiple assay endpoints where this one serves a reporter gene function. To generalize the intended target to other relatable targets, this assay endpoint is annotated to the nuclear receptor intended target family, where the subfamily is non-steroidal.
Human liver HepG2 cells are transiently transfected with multiple reporter transcription units (MRTUs) in 6-well plates using FuGene 6 reagent (Roche; 3 ml FuGene/1 mg DNA). The MRTU constructs are regulated by a cis-regulating element (promoter). […] A major difference between the CIS and TRANS system is that in CIS activities of endogenous TFs are measured, whereas the TRANS assay evaluates changes in activities of exogenous, chimeric NR-Gal4 proteins. […] At the end of 24 hour incubation, total RNA was isolated using TriZol reagent (Invitrogen). The isolated RNA is then reverse-transcribed using oligo(dT) primer and Mo-MLV reverse transcriptase (Invitrogen) with DNAse I (Ambion) treatment for 30 min. The one-tenth of the produced cDNA was amplified by PCR using Taq DNA polymerase (Invitrogen) and two reporter sequence-specific primers. The PCR products were fluorescently labeled by primer extension with 6-arboxyfluorescein (6-FAM) 5'-labeled reporter sequence-specific primer (2 min at 95 C, 20 s at 68 C and 10 min at 72 C) and these products were digested with 5U of HpaI (New England Biolabs) for 2h at 37 C. The fragments were purified using Qiaquick PCR columns (Qiagen), analyzed on an ABI 3130xL genetic analyzer (Applied Biosystems) with peak positions identified by using a set of X-rhodamine (ROX)-labeled MapMarker1000 molecular weight standards (BioVentures). The raw capillary electrophoresis data was processed using Attagraph software (Attagene).

SMILES | AC50 | outcome
O=C1C=CC(=O)C=C1 | 26.4 µM (active) | 
C=Cc1cccc(CCl)c1 | 46.2 µM (active) | 
CNC(=N[N+](=O)[O-])NCC1CCOC1 (stereo not given) |  | inactive
c1ccc2c(c1)CCCC2 |  | inactive
Cc1ccccc1CCl |  | inactive
CCCOC(=O)c1ccccc1C(=O)OCCC | 28.9 µM (active) | 
CC(=O)/C=C/c1ccccc1 | 26.4 µM (active) | 
COCC(=O)N(c1c(C)cccc1C)N1CCOC1=O | 29.9 µM (active) | 
C=CCc1ccc(OC(=O)Cc2ccccc2)c(OC)c1 | 8.28 µM (active) | 
C[C@]12CC[C@H]3[C@@H](CC[C@@]45O[C@@H]4C(O)=C(C#N)C[C@]35C)[C@@H]1CC[C@@H]2O | 27.2 µM (active) | 
CC(C)C#N | 27.6 µM (active) | 
CCN(CC)C(=S)S | 22.7 µM (active) | 
O=CNC(N1CCN(C(NC=O)C(Cl)(Cl)Cl)CC1)C(Cl)(Cl)Cl (stereo not given) | 7.22 µM (active) | 
O=C(O)C(Br)Br |  | inactive
CCCCCCCCCCCC#N | 27.8 µM (active) | 
O=[N+]([O-])c1cc([N+](=O)[O-])c2ccccc2c1 | 8.8 µM (active) | 
ClC1=C(Cl)[C@]2(Cl)[C@@H]3[C@@H](Cl)[C@H](Cl)C[C@@H]3[C@@]1(Cl)C2(Cl)Cl |  | inactive
CC(C)[C@@H](C(=O)O[C@@H](C#N)c1cccc(Oc2ccccc2)c1)c1ccc(Cl)cc1 | 0.678 µM (active) | 
C[N+](C)=CCl |  | inactive
c1ccc(Nc2ccc3ccccc3c2)cc1 | 10.3 µM (active) | 

SMILES | AC50 | outcome
CCC(=O)c1ccc(Cl)cc1 |  | inactive
[Cl][Sb]([Cl])[Cl] |  | inactive
Cc1ccc(OP(=O)(Oc2ccc(C)cc2)Oc2ccc(C)cc2)cc1 (tested in a mixture with another compound) | 0.519 µM (active) | 
SCc1ccco1 | 27.7 µM (active) | 
O=S(=O)(O)O |  | inactive
CC(C)(Cl)Cl |  | inactive
CC(=O)c1cc2c(cc1C)C(C)(C)C(C)CC2(C)C (stereo not given) | 2.25 µM (active) | 
[CH3][Sn]([Cl])([Cl])[Cl] |  | inactive
CC(C)CCCCCCCOC(=O)c1ccccc1C(=O)OCCCCCCCC(C)C | 1.19 µM (active) | 
Nc1ccccc1 |  | inactive
C=C(Cl)CCl | 52 µM (active) | 
CCC(C)c1cc([N+](=O)[O-])cc([N+](=O)[O-])c1OC(=O)C=C(C)C (stereo not given) | 0.787 µM (active) | 
O=C1Nc2ccc(Cl)cc2C(c2ccccc2)=NC1O (stereo not given) |  | inactive
CCOP(O)OCC | 30.1 µM (active) | 
CCNCC |  | inactive
O=[N+]([O-])O |  | inactive
CCCCNP(N)(N)=S |  | inactive
Cc1ccc(C)c2ccccc12 | 33.4 µM (active) | 
CN(C)CCC#N |  | inactive
CCc1cc(C)cc(CC)c1-c1c(OC(=O)C(C)(C)C)n2n(c1=O)CCOCC2 | 9.48 µM (active) | 
